Rows were chosen to be rich in hits. Some 6.2% of all compounds tested hit in one or more screens of this group.
LASV entry inh: blocks Lassa virus binding to or entry into cells | Lassa virus pseudotype entry inhibition, cell reporter | Potency, µM (top dose mostly 37.9 µM), without a hit: at the top dose activity change, negative = inhibition, most hits filed as inhibitors | 300,000 tested, 1.2% active | AID 540256; calls by dose curve; tested in HEK293 cells; note: potency is the fitted concentration of half-maximal effect; nearly all actives have a fitted effect of over 50% in size
Marburg entry inh: Marburg virus entry inhibition; Marburg virus pseudotyped entry inhibition, cell reporter; Potency, µM (titrated, usually from 37.8 µM), without a hit: at the top dose activity change, negative = inhibition, usual class: inhibitors; 300,000 tested, 1.8% active; calls by dose curve; tested in HEK293 cells; note: potency is the fitted concentration of half-maximal effect
FMDV antiviral: blocks foot and mouth disease virus | Potency, µM (titrated, usually from 57.9 µM), without a hit: at the top dose activity change, negative = inhibition, hits mostly inhibitors | 410,000 tested, 1.2% active | FMDV antiviral cell-based qHTS; calls by dose curve; tested in HEK293T cells; note: read-out not given here; potency is the fitted concentration of half-maximal effect; nearly all actives have a fitted effect of over 45% in size
HCMV inh: blocks human cytomegalovirus replication. HFF cells, HCMV-luciferase reporter, 72 h; stronger effect = lower value. activity change, negative = inhibition, % at 57.5 µM. 410,000 tested, 4.5% active; in the data active = activity change below about -60%; inconclusive = no clear call, values can overlap the other calls; inactive = above about -39%
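After 16 h attachment at 37C, HFF cells received test compound and HCMV-luciferase (1 PFU/cell); reporter luminescence read 72 h later, data normalized against buffer-only and known inhibitor Salinomycin.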
Numbers without * were called inactive; ? = inconclusive; · = no result shown; + = active, no number; ! = not confirmed by another sample; [ ] = another dose, or the depositor's remark. % is set by controls: 0 for no effect and ±100 for the full control effect.

SMILES	LASV entry inh	Marburg entry inh	FMDV antiviral	HCMV inh
CCOc1ccc2c(c1)OC(c1ccc(C)cc1)(C(F)(F)F)NC2=O (stereo not given)	?	-26%	-2%	-83*
Cc1c(NN=C(C#N)C#N)c(=O)n(-c2ccccc2)n1C	-15%	28%[46.1 µM]	14µM*	-30
Cc1ccccc1C(=O)N1CCc2cc(-c3csc(NC(=O)CN4CCCC4)n3)ccc21	?	?	-22%	-79*
C[C@@H]1C=CCC(=O)N[C@@H](c2ccc3ccccc3c2)[C@H](C)C=CCC(=O)N[C@@H]1c1ccc2ccccc2c1	·	2.7µM*	·	·
Cc1ccccc1C(=O)NC1CCN(CC(=O)Nc2ccc3c(c2)OCO3)CC1	·	·	8%	-10
COc1ccc(CCNC(=O)c2sc3nc4n(c(=O)c3c2C)CCCC4)cc1OC	-17%[46.1 µM]	·	0%	-26
Cc1ccc(NC(=O)c2oc3ccccc3c2NC(=O)C2CCCO2)cc1C (stereo not given)	?	?	10%	-82*
Cn1c(NN=O)nc2ccccc21	?	?	2%	-100*
CCOC(=O)Cc1csc(NC(=S)NC(=O)c2ccc(Cl)cc2)n1	-2%	4%[46.1 µM]	3%	-84*
O=C(Nc1ccc(Oc2ccccc2)cc1)C1CCN(c2c3c(nc4ncnn24)CCC3)CC1	21µM*	?	8.9µM*	-101*
CC1=C(C(=O)N(C(C)C)C(C)C)CC(CC(=O)NCC2CCCCC2)C(=O)N1Cc1ccc(F)cc1 (stereo not given)	·	·	-3%	4
Cc1c(O)ccc2c(-c3ccccc3)cc(=O)oc12	·	·	-26%	-71*
COC(=O)C1(C)NC(c2ccc(O)cc2)C2C(=O)N(c3ccc4c(c3)OCCO4)C(=O)C21 (stereo not given)	-3%	5%	-19%	-73*
COc1ccc(C2C(=O)N(C3CCC(C)CC3)CC(=O)N2Cc2ccc(C)cc2)cc1OC (stereo not given)	-26%[46.1 µM]	·	-8%	-65*
Cc1nc2ccc(NC(=O)N(C)c3ccccc3)cc2s1	?	27%[46.1 µM]	-2%	36
CC(C)N1CCc2c(sc(NC(=O)c3nc4ccccc4s3)c2C(N)=O)C1	?	2%[46.1 µM]	-12%	-36
CCCCC(=O)NC(c1cccc([N+](=O)[O-])c1)c1ccc2cccnc2c1O (stereo not given)	·	·	8%	-103*
COC(=O)c1ccccc1COc1cccn2c(N(C)CC3CC3)c(C)nc12	·	·	-22%	-99*
NC(=O)c1ccc(C(F)(F)F)n(Cc2c(Cl)cccc2Cl)c1=O	-6%	?	?	-8
O=C(Nc1nccs1)C(c1ccccc1)N1CCCC1 (stereo not given)	10%	2%[46.1 µM]	0%	2
O=C(Cn1cc(C(=O)c2ccccc2)c2ccccc21)Nc1ccc(Br)cc1	-20%[46.1 µM]	?	0%	-35
COCCNC(=O)C1(C)CCCN(C(=O)c2cccc(C#N)c2)C1 (stereo not given)	·	·	45%	2
CC(=O)N1CCSc2ccc(S(=O)(=O)NCCc3ccc(Cl)cc3)cc21	·	·	-9%	-60*
CCc1nnc(NC(=O)c2cnccn2)s1	27%	7%	0%	72
O=c1oc2ccccc2cc1-c1csc(Cc2nc(-c3ccc(Cl)cc3)cs2)n1	?	?	?	-96*
SMILES	LASV entry inh	Marburg entry inh	FMDV antiviral	HCMV inh
CCN1C(=O)/C(=C\c2nc3ccccc3c(=O)n2CC)c2ccccc21	-24%	?	25µM*	-94*
C=C1CC(COc2cc(=O)oc3ccccc23)(c2ccccc2)OC1=O (stereo not given)	-19%	?	14µM*	216
CC1CCN(CCCCOc2ccc(Br)cc2)CC1	1%	?	-20%	?
Cc1cc(N(CCCl)CCCl)ccc1C=Cc1ccncn1	?	4µM*	-27%	?
CCN1CCN(c2c(S(=O)(=O)c3ccc(OC)cc3)cnc3cc(OC)c(OC)cc23)CC1	·	?	-17%	-39
Cc1cccc(C)c1NC(=O)N1CCC(N2CCCCC2)CC1	9%	-4%	9%	20
N#Cc1ccc(-c2csc(NC(=O)c3cc(-c4cccs4)nc4ccccc34)n2)cc1	·	·	0%	-14
CCOc1ccc(C(=O)Nc2nc3ccccc3[nH]2)cc1OCC	·	11µM*	?	-63*
CCN(CC)CCN(C(=O)c1ccc(CN2CCCCC2)o1)C(C(=O)NC1CCCCC1)c1ccc(F)cc1 (stereo not given)	0%[46.1 µM]	5µM*	5%	-26
COc1ccc(Nc2ncnc3ccc(Br)cc23)cc1OC	-15%	?	-9%	·
CCn1c2ccccc2c2cc(NC(=O)c3cc(OC)cc(OC)c3)ccc21	?	?	-7%	-92*
Cc1ccc(/C=N/Nc2nc3ccccc3s2)o1	3.2µM*	?	-39%	-15
Nc1cc(S(=O)(=O)Nc2ccc(Cl)cc2)ccc1N1CCOCC1	?	?	-9%	-72*
Cc1ccc(CN2CCSc3ccc(C(=O)N4CCOCC4)cc32)cc1	·	·	5%	·
O=C(Nc1ccc(OC(F)F)c(Cl)c1)Nc1ccc2c(c1)OCO2	-25%	-3%	-9%	16
Cc1ccc(OCCOCCN2CCN(C)CC2)c(C(C)(C)C)c1	·	·	-8%	-25
Nc1ccc2nc(-c3ccccc3)sc2c1	3.2µM*	?	10µM*	-32
O=S(=O)(c1ccc(F)cc1)c1snnc1-c1ccccc1	?	?	?	-88*
Cc1c(C(=O)NCc2ccc(C(F)(F)F)cc2)sc(=O)n1Cc1ccc(S(=O)(=O)N(C)C)cc1	·	·	?	-73*
COc1ccc(Cl)cc1/C=C1/C(=O)ON=C1C	?	-7%[46.1 µM]	32µM*	55
Cc1ccc2c(C)nc(/N=C(\N)NC(=O)N3c4ccccc4Sc4ccccc43)nc2c1	9%	?	-28%	?
CCc1cc2c(=O)c(-c3ccc4c(c3)OCCO4)coc2c(CN2CCCCC2C)c1O (stereo not given)	?	?	-19%	-62*
Cc1cc(C)n(CCc2nc(-c3ccco3)cs2)n1	-11%	12%	1%	-105*
CCOc1ccc(OCC(=O)Nc2nccs2)cc1	?	?	8.9µM*	·
Cc1ccc(-c2cnc(C(O)c3c(C)cccc3C)[nH]2)cc1 (stereo not given)	·	·	-15%	-31
SMILES	LASV entry inh	Marburg entry inh	FMDV antiviral	HCMV inh
Nc1cc(=O)[nH]c(=O)n1Cc1ccccc1	0%	1%	14%	3
CC1=C(C#N)C(=O)NC(=O)/C1=C\c1ccc(-c2cc(C)c(C)cc2[N+](=O)[O-])o1	27%	28%	?	25
O=C1NC(=O)N(c2ccc(Cl)cc2)C(=O)/C1=C/c1ccc2c(c1)CCN2Cc1ccccc1Cl	-2%	-1%[46.1 µM]	-4%	-23
Cc1ccccc1Cn1c2ccccc2c2cnn(CC(=O)NCCCc3ccccc3)c(=O)c21	-23%[46.1 µM]	24%[46.1 µM]	-21%	-81*
O=C(NC(Cc1c[nH]c2ccccc12)C(=O)O)c1cccs1 (stereo not given)	-6%	-2%[14.2 µM]	6%	-10
O=C(NCCCN1CCN(c2ccccc2)CC1)c1ccc2nc(Cc3ccccc3)oc2c1	-21%[46.1 µM]	·	?	?
Cc1ccnc2c(N3C(=O)C4C5c6ccccc6C(c6ccccc65)C4C3=O)cccc12 (stereo not given)	21µM*	?	?	?
Cc1ccc(CNC(=O)c2c(Nc3ccccc3C)sc(C(=O)c3ccc(F)cc3)c2N)cc1	?	·	-13%	-75*
CCCOc1ccc(-c2nnn(CC(=O)N3CCCC(C)C3)n2)cc1 (stereo not given)	·	·	-11%	-40
CCOC(=O)C1(Cc2cccc(OC)c2)CCN(Cc2ccc(OC)c(OC)c2)CC1	?	4.5µM*	-26%	-27

Screening results as filed in PubChem.
